Assay outcomes from PubChem.
Shiga inhibitor: Shiga toxin inhibition. hit rate 9.2% among 290,000. Vero cells, Shiga toxin protein synthesis inhibition reporter. inhibition, % at 38.7 µM. AID 2315; in the data active = inhibition mostly above about 28%, no sharp cut-off; inactive = mostly below about 43%
Tb PYK inh: T. brucei pyruvate kinase inhibition | Q57TT1 | TbPYK enzyme, Kinase-Glo Plus ATP luminescence, 45 min | Potency, µM (top dose mostly 76.8 µM), usual class: inhibitors | hit rate 0.12% among 410,000 | AID 624173; also: nearly all actives have a fitted effect of over 50% in size
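Readout: single end-point luminescence (Kinase-Glo Plus, 10 min). Reaction conditions were TbPYK/substrate plus 130 uM ADP, 45 min at RT, pH 7.2 TEA buffer. No-enzyme wells served as controls, and data were normalized before concentration-response fitting.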
Giardia FBPA inh: inhibitors of Giardia lamblia fructose-1,6-bisphosphate aldolase; hit rate 0.71% among 290,000; purified Giardia FBPA; AID 2451; Potency, µM (titrated, usually from 59.6 µM), actives largely listed as inhibitors; A8B2U2; also: nearly all actives have a fitted effect of over 55% in size
Target sequence (A8B2U2 whole entry, looked up): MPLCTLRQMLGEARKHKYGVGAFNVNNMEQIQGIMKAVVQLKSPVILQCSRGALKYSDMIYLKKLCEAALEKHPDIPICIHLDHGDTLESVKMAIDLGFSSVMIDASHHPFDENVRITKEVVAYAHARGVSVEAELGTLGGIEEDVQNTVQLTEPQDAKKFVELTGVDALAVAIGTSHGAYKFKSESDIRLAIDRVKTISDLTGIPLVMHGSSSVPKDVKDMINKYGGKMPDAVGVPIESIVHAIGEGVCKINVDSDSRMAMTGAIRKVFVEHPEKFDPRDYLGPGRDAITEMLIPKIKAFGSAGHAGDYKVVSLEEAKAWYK
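40 nM FBPA preincubated 10 min at RT with compound (up to 57.5 uM final), then substrate plus GAPDH/TPI/NAD/arsenate coupling and diaphorase/resazurin added. Fluorescence read after 20 min at RT, 525/598 nm.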
LmPK inhibitor: inhibitors of Leishmania mexicana pyruvate kinase; hit rate 0.37% among 290,000; purified LmPK, Kinase-Glo ATP luminescence, 1 h; Potency, µM (series often up to 57.5 µM), usual class: inhibitors
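Pyruvate kinase activity monitored as ATP production (luciferase luminescence). Conditions: 0.1 nM enzyme, 0.5 mM PEP, 0.1 mM ADP, 1 h, RT; normalized against uninhibited and no-enzyme wells.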
Sm TGR block: blocks Schistosoma mansoni thioredoxin glutathione reductase. Q962Y6. hit rate 3% among 360,000. AID 485364. Potency, µM (series often up to 114 µM), most hits filed as inhibitors. purified TGR, DTNB reduction, TNB absorbance 405 nm; also: nearly all actives have a fitted effect of over 60% in size
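TGR 20 nM + NADPH 100 uM (dispensed conc.), cpd preinc 15 min RT; start with NADPH (500 uM addition) then DTNB (15 mM addition). Kinetic TNB absorbance, 405 nm filter. Four-parameter Hill fit across titration.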
Cycloheximide cs: counter-screen hit for Shiga toxin inhibitors, cycloheximide; cell reporter, cycloheximide protein synthesis inhibition counterscreen; max response, %; hit rate 12% among 300,000; in the data active = max response mostly above about 13%, no sharp cut-off; inactive = mostly below about 14%; also: read at 38.3 µM for the half of the compounds with a filed dose
Numbers stand for hits; – = inactive; ? = inconclusive; · = not tested or not shown; [ ] = another dose, or the depositor's remark. Shown is part of a subset that was picked to be rich in hits. Unless noted, calls follow the shape of the dose curve; as a rule, active = well fitted curve in the direction sought with a large enough effect; inconclusive = small, poorly fitted or top-dose-only effect, or another doubt; inactive = no such curve, though single readings can be large; an effect the other way counts as inactive or inconclusive.

SMILES	Shiga inhibitor	Tb PYK inh	Giardia FBPA inh	LmPK inhibitor	Sm TGR block	Cycloheximide cs
COc1ccc(-c2cc(C)nc3c(-c4ccccc4)cnn23)cc1	90	–	–	–	–	41
O=C(O)c1cccc(NC(=O)c2ccc3c(c2)C(=O)N(c2cccc([N+](=O)[O-])c2)C3=O)c1	–	–	–	–	–	–
COc1ccc(C)c2sc(N3CCN(C(=O)c4ccco4)CC3)nc12	·	–	·	·	–	·
CCOC(=O)[C@@H]1[C@H]2COc3cc(OC)ccc3[C@H]2N2C(=O)N(c3ccc(C(F)(F)F)cc3)C(=O)[C@]12C	·	–	·	·	·	·
O=C(/C=C/c1ccco1)N1CCN(S(=O)(=O)c2ccc(F)c(F)c2F)CC1	–	–	–	–	5µM	–
O=C(NCCn1cccn1)c1ccc(OC2CCN(CCc3ccccc3)CC2)cc1	29	–	–	–	–	14
N=C(N)N	·	–	–	·	·	·
CCCCN(C=O)c1c(CC)nc2ccc(C(=O)NCCOc3ccc(OC)cc3)cn12	·	–	·	·	·	·
CCOC(=O)c1cc(C(=O)Nc2cccc(C)c2)nn1C	155	–	–	–	–	40
O=[N+]([O-])c1ccccc1S(=O)(=O)N1CCSCC1	·	–	·	·	–	·
O=C(N/N=C/c1ccc[nH]1)c1ccccc1[N+](=O)[O-]	–	–	–	–	–	–
CCCNC(=O)CSCc1nc(-c2ccc(SC)cc2)oc1C	–	–	–	–	?	25.8
Cc1ccc(N(CC(=O)NCCSCc2ccco2)S(=O)(=O)c2ccc(F)cc2)cc1	–	–	–	–	–	–
COc1cc(OC)cc(OC(=O)C2CCN(S(=O)(=O)c3ccc(OC)c(OC)c3)CC2)c1	·	–	·	·	–	·
N/C(=N\OC(=O)c1cccc(F)c1)c1cccc([N+](=O)[O-])c1	30.5	–	–	–	–	17.7
CC(=O)Nc1sc(NC(=O)c2ccccc2)nc1-c1cccs1	–	–	–	–	–	–
CCOc1ccccc1Nc1nc(N)nc(CSc2nccc(C)n2)n1	–	–	–	–	–	–
CCOc1ccccc1NC(=O)C(=O)c1cc(C)n(-c2cccc(C)c2C)c1C	·	–	·	·	–	·
O=C(COC(=O)c1c(Cl)cccc1Cl)Nc1ccccc1Br	–	–	–	–	–	26
CCOCC(=O)Nc1ccc(C(=O)Nc2ccccc2Cl)cc1	–	·	–	–	–	26
CCCCCOc1ccc(C(=O)CCN2CCOCC2)cc1	·	–	–	–	4µM	–
O=C(CN1CCN(Cc2ccc(F)cc2Cl)C1=O)NCCc1ccccc1	–	–	–	–	–	14
Cc1ccc(NC(=O)CSc2nnc(NC(=O)NC3CCCCC3)s2)cc1	·	–	·	·	–	·
C#CC(C)(C)NS(=O)(=O)c1cc(-c2nnc(Nc3ccc(C)cc3)c3ccccc23)ccc1C	·	–	·	·	–	·
O=Cc1ccccc1OCc1ccc2c(c1)OCO2	100	?	–	–	–	46
SMILES	Shiga inhibitor	Tb PYK inh	Giardia FBPA inh	LmPK inhibitor	Sm TGR block	Cycloheximide cs
O=C(Nc1ccc2nc(N3CCOCC3)sc2c1)c1ccc(F)cc1	·	–	·	·	–	·
CSc1ccc(C(=O)C2CCCN(S(=O)(=O)N(C)C)C2)cc1 (centres undefined)	–	–	–	–	–	–
CN(C)c1ccc(C(=O)NC2(N3CCC3=O)CCCC2)cc1	–	–	–	–	·	22
O=C(NNC(=O)c1cccs1)c1ccc2ccccc2c1	50.7	–	–	–	–	29.4
CCC(NC(=O)C(C)NC)C(=O)N1CCCC1C(=O)NC1CCCc2ccccc21 (centres undefined)	·	–	·	·	31.6µM	·
CC(=O)c1sc(Nc2cccc(C)c2)nc1C	91	–	–	–	·	46
CCN1C(=O)c2ccccc2S(=O)c2ccc(C(=O)N3CCN(c4cc(Cl)ccc4C)CC3)cc21 (centres undefined)	·	–	·	·	–	·
Cc1ccc(N(CC(=O)NCCSc2ccccc2)S(=O)(=O)c2ccc(F)cc2)cc1	·	–	·	·	–	·
CCCc1sc(N/N=C/c2ccccn2)nc1-c1ccc(F)cc1	52	–	–	–	–	25
CCSc1nc2ccccc2n1CC(=O)OC	–	–	–	–	–	–
COc1ccc(NC(=O)CCC2CCCC2)cc1OC	67	–	–	–	–	19
